Records with an inconclusive call do not appear. The source made the active and inactive calls. Calls follow the shape of the dose curve; as a rule, active = well fitted inhibition curve with a large enough effect; inconclusive = small, poorly fitted or top-dose-only effect; inactive = flat fitted curve, though single readings scatter.
Legend:
CRL-7250 = normal cell line; assay: Cytotoxic Profiling of Annotated Libraries Using Quantitative High-Throughput Screening (AID 1296008); details: Five cell lines viability, CellTiter-Glo ATP luminescence, 48-72 h; max response: stronger effect = lower value; as to max response: % is scaled to controls: 0 for no effect and ±100 for the full control effect
In short: (§1)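 Cells exposed to compounds for 48 or 72 hr at 37 degrees Celsius. Viability read as ATP-coupled luminescence with CellTiter-Glo after 10 min at room temperature.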

HEK293 = assay: as above; details: Five cell lines viability, CellTiter-Glo ATP luminescence, 48-72 h; max response: stronger effect = lower value
In short: as §1

HaCat = assay: as above; details: Five cell lines viability, CellTiter-Glo ATP luminescence, 48-72 h; max response: stronger effect = lower value
In short: as §1

KB-3-1 = assay: as above; details: Five cell lines viability, CellTiter-Glo ATP luminescence, 48-72 h; max response: stronger effect = lower value
In short: as §1

NIH3T3 = assay: as above; details: Five cell lines viability, CellTiter-Glo ATP luminescence, 48-72 h; max response: stronger effect = lower value
In short: as §1

HEK293T = assay: qHTS assay to identify novel small-molecules to repurpose for Merkel cell carcinoma treatment (AID 1296009); details: MCC and control cell lines, CellTiter-Glo viability, 72 h; series mostly up to 44.8 µM
In short: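 Cells were treated for 72 hr at 37 degree celsius with compounds in 8- or 11-point dose response. Viability was read by CellTiter-Glo luminescence, normalized to no-cell (cytotoxicity) and DMSO controls.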
Also: nearly all actives have a fitted effect of over 60% in size.

O=C(NCc1ccc(OC(F)(F)F)cc1)C1c2ccccc2C(=O)N1C1CCOCC1 (stereo not drawn)
inactive: outcome (CRL-7250) | outcome (HEK293) | max response (HaCat) -6.26% | outcome (KB-3-1) | outcome (NIH3T3) | Potency (HEK293T)

C[C@@H]1O[C@@H](O[C@H]2[C@H](OC(=O)C34CCC5(C)C(=CCC6C7(C)CC(O)C(O[C@@H]8O[C@H](C(=O)O)[C@@H](O)[C@H](O)[C@H]8O)C(C)(C(=O)O)C7CCC65C)C3CC(C)(C)CC4O)O[C@H](C)[C@@H](O)[C@@H]2O)[C@H](O)[C@@H](O[C@@H]2OC[C@](O)(CO)[C@H]2O[C@@H]2O[C@H](CO)[C@@H](O)[C@H](O)[C@H]2O)[C@H]1O (stereo partly drawn)
inactive: max response (CRL-7250) -4.39% | outcome (HEK293) | max response (HaCat) -8.41% | outcome (KB-3-1) | outcome (NIH3T3) | outcome (HEK293T) inactive [at 9.27 µM]

O=C(O)c1n[nH]c2c1C[C@H]1C[C@@H]21
inactive: max response (CRL-7250) -0.338% | outcome (HEK293) | max response (HaCat) 2.24% | max response (KB-3-1) 3.14% | max response (NIH3T3) -3.9% | Potency (HEK293T)

CC1NC(=O)C(Cc2c[nH]c3ccccc23)NC1=O (stereo not drawn)
inactive: max response (CRL-7250) 2.89% | outcome (HEK293) | max response (HaCat) 2.4% | max response (KB-3-1) 6.79% | max response (NIH3T3) 2.54% | Potency (HEK293T)

CC1=C2CC3OC3(C)CCC3OC3(C)CC2OC1=O (stereo not drawn)
inactive: max response (CRL-7250) -1.41% | outcome (HEK293) | max response (HaCat) -1.36% | outcome (KB-3-1) | max response (NIH3T3) -7.4% | Potency (HEK293T)

OC[C@H]1O[C@@H](Oc2cc(O)cc(-c3cc4ccc(O)cc4o3)c2)[C@H](O)[C@@H](O)[C@@H]1O
inactive: max response (CRL-7250) 0.0775% | outcome (HEK293) | max response (HaCat) -4.29% | max response (KB-3-1) 4.55% | max response (NIH3T3) 4.16% | Potency (HEK293T)

COc1cc([C@@H]2Oc3c(OC)cc(CCCO)cc3[C@@H]2CO[C@@H]2O[C@H](CO)[C@@H](O)[C@H](O)[C@H]2O)ccc1O
inactive: outcome (CRL-7250) | outcome (HEK293) | max response (HaCat) -11.2% | max response (KB-3-1) 9.39% | outcome (NIH3T3) | Potency (HEK293T)

COc1cc(C(=O)OC[C@H]2O[C@H](O[C@@]3(CO)O[C@@H](CO)[C@H](O)[C@H]3O)[C@H](O)[C@@H](O)[C@@H]2O)ccc1O
inactive: max response (CRL-7250) -10.5% | outcome (HEK293) | max response (HaCat) 2.76% | max response (KB-3-1) 4.87% | max response (NIH3T3) 0.778% | Potency (HEK293T)

COC1=CC(=O)C[C@@H](C)[C@]12Oc1cc(OC)cc(OC)c1C2=O
inactive: max response (CRL-7250) -2.71% | outcome (HEK293) | max response (HaCat) -2.69% | max response (KB-3-1) 5.37% | outcome (NIH3T3) | Potency (HEK293T)

CC1(C)CCC(C)(C)c2cc3c(cc21)Sc1ccccc1N=C3c1ccc(C(=O)O)cc1
inactive: outcome (CRL-7250) | outcome (HEK293) | max response (HaCat) -6.28% | max response (KB-3-1) -15.5% | max response (NIH3T3) 3.93% | Potency (HEK293T)

O=C(CCO[C@@H]1O[C@H](CO)[C@@H](O)[C@H](O)[C@H]1O)c1ccc(O)cc1
inactive: max response (CRL-7250) 3.35% | outcome (HEK293) | max response (HaCat) -12% | outcome (KB-3-1) | max response (NIH3T3) -1.69% | Potency (HEK293T)

N#CC1C(=O)Nc2scc(-c3ccc(-c4ccccc4O)cc3)c2C1=O (stereo not drawn)
inactive: max response (CRL-7250) -4.61% | outcome (HEK293) | max response (HaCat) 1.11% | outcome (KB-3-1) | outcome (NIH3T3) | Potency (HEK293T)

C=C/C=C/[C@@H]1OC[C@H](/C=C/C=C/C)[C@H]1O
inactive: max response (CRL-7250) -3.1% | outcome (HEK293) | max response (HaCat) -9.46% | outcome (KB-3-1) | max response (NIH3T3) -1.27% | Potency (HEK293T)

C[C@H]1CC[C@@]2(OC1)O[C@H]1CC3C4CC=C5C[C@H](O)C[C@@H](O[C@@H]6O[C@@H](C)[C@H](O)[C@@H](O)[C@H]6O[C@@H]6O[C@@H](C)[C@H](O)[C@@H](O)[C@H]6O)[C@]5(C)C4CC[C@]3(C)[C@H]1[C@@H]2C (stereo partly drawn)
inactive: max response (CRL-7250) -7.49% | outcome (HEK293) | max response (HaCat) -9.03% | outcome (KB-3-1) | max response (NIH3T3) 0.342% | Potency (HEK293T)

C/C(=C/CCC(CO)C1CCC2(C)C3CCC4C(C)(C)C(OC5OC(CO)C(O)C(O)C5O)CC(O)C45CC35CCC12C)COC1OC(CO)C(O)C(O)C1O (stereo not drawn)
inactive: outcome (CRL-7250) | outcome (HEK293) | max response (HaCat) -8.45% | max response (KB-3-1) -1.63% | max response (NIH3T3) 0.608% | Potency (HEK293T)

Nc1nonc1C(=Nc1ccc(F)c(Cl)c1)NO
inactive: max response (CRL-7250) -22.8% | outcome (HEK293) | max response (HaCat) -3.71% | outcome (KB-3-1) | outcome (NIH3T3) | Potency (HEK293T)

CC(c1c[nH]c2ccccc12)C(O)C(=O)O (stereo not drawn)
inactive: max response (CRL-7250) -1.71% | outcome (HEK293) | max response (HaCat) -10.2% | outcome (KB-3-1) | max response (NIH3T3) 3.62% | Potency (HEK293T)

COC(=O)c1cc(CN2CCN(C(=N)N)CC2)cc(C(=O)N2CCN(C(=O)c3ccc(C(=N)N)cc3)CC2)c1
inactive: outcome (CRL-7250) | outcome (HEK293) | max response (HaCat) 1.52% | max response (KB-3-1) 2.44% | outcome (NIH3T3) | Potency (HEK293T)

Source: PubChem BioAssay (NCATS)
